# This is a sample that favours compounds with a hit; in the whole collection about 3.3% have one here.
# CTSL1 counter: cathepsin L1 inhibition, PFM18AAP counter-screen | recombinant F. hepatica cathepsin L1, Z-Leu-Arg-MCA fluorescence | inhibition, % at 5.96 µM | 0.49% of 300,000 active;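 active means inhibition above the mean of all tested compounds plus 3 SD, set per screening campaign, cut at about 17% in these data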;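 further: 0% = plate median of test compound wells and 100% = 1 µM Z-Phe-Ala-diazomethylketone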
# NRP1-CendR mod: NRP-1/CendR interaction modulation; O14786; FAM-RPARPAR peptide binding to NRP-1, fluorescence polarization; inhibition, % at 25 µM; 0.85% of 360,000 active;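 active means inhibition or corrected inhibition above about 18%, plus a signal ratio from 0.5 to 1.5, limit read from the data, passing the limit was not always enough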
# TPT1 inhibitor: C. albicans TPT1 enzyme inhibition; recombinant caTPT1, FP RNA substrate dephosphorylation; inhibition, % at 5 µM; 0.81% of 300,000 active; AID 1962;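 active means inhibition above the mean of all tested compounds plus 3 SD, set per screening campaign, cut at about 24% in these data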;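 further: plate controls were DMSO alone for no effect and ferristatin control at 100 nM for full effect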
# Rpn11 inh: Rpn11 (human) deubiquitinase inhibition; O00487; human 26S proteasome, Ub4-pepOG fluorescence polarization; 20S core pre-blocked with epoxomicin; inhibition, % at 20 µM; 0.59% of 360,000 active; AID 588493;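 active means inhibition at 20 µM, scaled to each plate's controls, above about 33%, limit read from the data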
# HNF4A DNA FP: change in binding of human HNF4 alpha to DNA | P41235 | HNF4a-FITC DNA binding, fluorescence polarization, 1 h | activity change, % at 10 µM | 0.3% of 360,000 active; in the data active means activity change above about 30%, passing the limit was not always enough
# PHOSPHO1 block: inhibitors of human PHOSPHO1 phosphatase; recombinant PHOSPHO1, absorbance phosphatase assay; inhibition, % at 13.3 µM; 1.1% of 290,000 active; AID 1565; in the data active means inhibition above about 60%
# Target sequence (Q8TCT1 whole entry, looked up): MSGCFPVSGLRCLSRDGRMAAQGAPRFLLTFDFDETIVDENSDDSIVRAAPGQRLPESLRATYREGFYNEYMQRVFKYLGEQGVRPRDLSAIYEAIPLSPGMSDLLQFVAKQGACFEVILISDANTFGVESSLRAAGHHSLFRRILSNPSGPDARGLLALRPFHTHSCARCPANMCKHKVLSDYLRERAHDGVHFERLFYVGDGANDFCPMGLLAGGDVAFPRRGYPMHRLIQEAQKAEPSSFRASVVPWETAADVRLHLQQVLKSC
# * marks the source's active call; other numbers are inactive results; . = not tested or not shown.
SMILES,CTSL1 counter,NRP1-CendR mod,TPT1 inhibitor,Rpn11 inh,HNF4A DNA FP,PHOSPHO1 block
COc1ccc(-c2nc3n(c(=O)c2C#N)CCS3)cc1,1,-9,3,-5,1,18
COC(=O)C1C/C(=N\NS(=O)(=O)c2ccc(C)cc2)c2sccc2C1 (centres undefined),8,0,-4,-2,-2,6
O=C([C@@H]1CC=C[C@@H]2CCN(C3CCCCC3)C(=O)[C@@H]21)N1CCN(c2ccccc2)CC1,0,23*,-2,1,2,.
Cc1ccc(Cc2cnc(NC(=O)c3ccco3)s2)cc1,3,-4,-4,1,1,12
CCOC(=O)c1c(NC(=O)c2c(C)noc2C)sc2c1CCCCC2,0,35*,-3,-7,1,14
C=CCN(CC=C)C(=S)Nc1ccc2nsnc2c1,-1,30*,-5,-9,0,28
CN=C1S/C(=C\c2ccc(O)c(OC)c2)C(=O)N1C,-2,-12,2,12,3,.
Nc1nc(NCC(=O)O)nc(NC2CCCCC2)c1[N+](=O)[O-],.,4,.,-2,46*,11
Cc1ccc(NC(=S)NNC(=O)CCn2cc(C)cn2)cc1,1,9,0,-2,0,69*
COc1ccc(C)cc1NC(=O)c1cccc(C(=O)Nc2cc(C)ccc2OC)c1,1,33*,-1,0,0,-13
CCOC(=O)c1ccc(N2CSC3=C(C#N)C(c4ccc(OC)cc4OC)CC(=O)N3C2)cc1 (centres undefined),3,6,3,2,0,90*
CC1=NNC(=O)C1Oc1ccccc1 (centres undefined),-2,13,-2,7,2,32
C=CCN(c1ccccc1)S(=O)(=O)c1cccc(C(=O)NCC(c2ccccc2OC)N2CCCC2)c1 (centres undefined),-1,1,-2,-11,3,.
CCCC(=O)N1CCC1(C)C(=O)NS(=O)(=O)c1ccc(C)cc1 (centres undefined),.,12,.,0,3,.
O=C1C2C3CCC(C3)C2C(=O)N1c1ccc(OS(=O)(=O)c2ccccc2)cc1 (centres undefined),-9,2,-2,-2,-1,60*
COc1cccc(NC(=O)C2CC(=O)n3cnnc3S2)c1 (centres undefined),2,10,-8,3,-3,103*
O=C1c2ccccc2C(=O)c2[nH]cnc21,.,18*,.,11,-1,-17
CCC(=O)Nc1nc2ccc3sc(C)nc3c2s1,2,-4,-2,-6,-1,64*
CCOc1cc(N2CCOCC2)c(OCC)cc1NC(=O)CN1C(=O)NC(C)(C2CC2)C1=O (centres undefined),37*,7,3,-5,1,8
C[C@H]1CCC[C@]2(O[C@@H](CCO)C[C@@H](O)[C@@H]2O)O1,-2,5,-3,-1,-3,.
CSc1ccccc1OCc1cc(C(=O)N(C)C(C)c2ccccn2)no1 (centres undefined),.,1,.,-11,-2,61*
CSc1ccccc1C(=O)NCc1ccc(F)cc1,32*,-8,3,-3,0,51
COc1ccc(N=CC2=C(O)CC(C)(C)CC2=O)cc1,2,16,-5,-4,1,-1
O=c1[nH]c(Nc2ccccc2)cc2ccccc12,105*,-8,21,-14,-1,27
Fc1ccccc1Nc1nc2ccccc2o1,-2,8,2,-3,3,34
SMILES,CTSL1 counter,NRP1-CendR mod,TPT1 inhibitor,Rpn11 inh,HNF4A DNA FP,PHOSPHO1 block
COc1ccc2cc(C(=O)NCc3ccccc3)c(=Nc3ccc(C(=O)O)cc3)oc2c1,3,46*,2,2,2,32
COc1ccc(OCC(=O)N/N=C(\C)c2ccc(OC)cc2)cc1,-4,-11,-1,2,0,-2
CCCCCN1C(=O)/C(=C/c2c(N3CCc4ccccc4C3)nc3ccccn3c2=O)SC1=S,-3,139,82*,.,98,.
CCOC(=O)c1c(C)[nH]c(C)c1S(=O)(=O)NC1CCN(C(=O)OCC)CC1,0,11,-1,0,0,44
COc1cc2oc(=O)cc(CN3CCOCC3)c2cc1Cl,.,19,.,6,1,.
O=C(c1ccc(Cl)cc1)C1C2C(=O)N(c3ccccc3)C(=O)C2C2CCCN21 (centres undefined),.,-12,.,-3,1,84*
CSc1c[n+]2c(n1C)CCC2,-4,3,-2,-4,8,82*
Cc1ccc2oc(=O)c(/C=C(\O)c3cccs3)nc2c1,2,130,-2,.,12,24
O=C1C(Cl)=C(N2CCOCC2)C(=O)N1c1ccccc1Cl,17,-16,0,-9,1,1
O=C(Nc1ccc(OC(F)(F)F)cc1)C1CCCCN1S(=O)(=O)c1ccccc1 (centres undefined),.,-6,.,-5,0,.
O=Cc1c[nH]c2ccc(C(=O)c3ccccc3)cc12,18*,12,-1,26,2,10
CCOC(=O)N/N=C(\C)c1ccc(C)c([N+](=O)[O-])c1,3,10,-3,1,-1,2
C/C(=N\NS(=O)(=O)c1ccc(Cl)c([N+](=O)[O-])c1)c1cc2ccccc2o1,0,-10,-4,0,-2,21
Cc1nc(NC(=O)c2ccc(Cl)cc2)sc1Cc1ccc2c(c1)OCO2,2,-13,2,8,1,71*
CCC1CN(C(=O)NCc2ccc(F)cc2)c2cc(C)ccc2O1 (centres undefined),.,0,.,0,2,42
CCC(=O)NC(NC(=S)Nc1cccc2cccnc12)C(Cl)(Cl)Cl (centres undefined),2,-3,-1,-15,4,-4
COc1ccc2[nH]c3c(c2c1)CCN1C(=O)C(CC(=O)NCCCn2ccnc2)C[C@H](C(=O)N2CCCCC2)[C@@]31C (some centres undefined),.,-7,.,-1,1,.
CCOC(=O)CSc1nnc2c3ccccc3n(C)c2n1,-1,26*,-1,2,-3,24
O=C(c1ccccc1Nc1ccc(SC(F)F)cc1)N1CCCCCC1,1,6,-2,2,3,33
O=C(Cn1cnc([N+](=O)[O-])n1)NC1CC1,1,16,-1,-3,-1,68*
Cc1ccc(C(=O)CCS(=O)(=O)c2ccc(Cl)cc2)cc1,13,20*,-4,-2,0,43
CCC(C)Nc1nc(N)c([N+](=O)[O-])c(Nc2cc(OC)ccc2OC)n1 (centres undefined),-2,52*,-3,4,1,33
O=C(COC(=O)c1ccc(Cl)c(S(=O)(=O)N2CCCC2)c1)NCc1ccccc1,.,10,.,-6,2,.
Cc1ccc(/C=C/C(=O)NCc2cccs2)o1,37*,-15,-3,-2,-3,42
O=c1nc2n(c3cc(Cl)c(S(=O)(=O)N4CCOCC4)cc13)CCCCC2,1,8,1,-4,-1,1
